For one sequence, binding signal results are on record in PMC7862700, “An all-to-all approach to the identification of sequence-specific readers for epigenetic DNA modifications on cytosine”.

Holding throughout (assay): DAPPL (digital affinity profiling via proximity ligation, sequencing); 10 mM Tris-HCl pH 7.5, 50 mM NaCl, 1 mM DTT, 4% glycerol, room temperature, 30 min; GST-TFs on glutathione beads, 16-mer random dsDNA library, 0.1% formaldehyde crosslink after washing; high values mean tight binding
The target in one assay is T1, FLI1 (Homo sapiens, UniProt Q01543 1-452).
T1 sequence: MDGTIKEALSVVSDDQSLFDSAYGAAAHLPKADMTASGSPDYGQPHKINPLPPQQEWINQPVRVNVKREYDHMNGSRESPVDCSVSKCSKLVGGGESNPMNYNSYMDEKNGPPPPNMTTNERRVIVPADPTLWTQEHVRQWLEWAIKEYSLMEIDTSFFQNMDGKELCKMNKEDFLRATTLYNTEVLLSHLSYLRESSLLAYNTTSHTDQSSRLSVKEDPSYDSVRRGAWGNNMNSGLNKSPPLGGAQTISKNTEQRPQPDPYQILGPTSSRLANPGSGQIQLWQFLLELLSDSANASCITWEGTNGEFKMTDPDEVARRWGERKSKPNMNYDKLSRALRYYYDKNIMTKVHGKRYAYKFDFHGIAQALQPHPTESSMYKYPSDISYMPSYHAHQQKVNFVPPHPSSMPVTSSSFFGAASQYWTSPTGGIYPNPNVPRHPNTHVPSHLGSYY
The conditions noted are these: protein: recombinant; tags: N-terminal GST; dsDNA, one strand shown. In a few lines:
(§1)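 The binding signal reported is, for every hexamer, its read frequency for a factor over its read frequency for the tag-only sample. Reads came from pools of yeast-expressed, GST-fused human transcription factors on glutathione beads, barcoded with DNA and mixed with that sample, which were incubated with 200 nmole of a random double-stranded 16-mer DNA library in Tris/NaCl/DTT/glycerol buffer at room temperature for 30 min. After washing, the pools were crosslinked with 0.1% formaldehyde, proximity-ligated with BsaI/T4 ligase for 1 h at 37 °C, PCR-amplified and sequenced on an Illumina NextSeq500.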

A further assay concerns the target T2, ELK1 (Homo sapiens, UniProt P19419 1-428).
T2 sequence: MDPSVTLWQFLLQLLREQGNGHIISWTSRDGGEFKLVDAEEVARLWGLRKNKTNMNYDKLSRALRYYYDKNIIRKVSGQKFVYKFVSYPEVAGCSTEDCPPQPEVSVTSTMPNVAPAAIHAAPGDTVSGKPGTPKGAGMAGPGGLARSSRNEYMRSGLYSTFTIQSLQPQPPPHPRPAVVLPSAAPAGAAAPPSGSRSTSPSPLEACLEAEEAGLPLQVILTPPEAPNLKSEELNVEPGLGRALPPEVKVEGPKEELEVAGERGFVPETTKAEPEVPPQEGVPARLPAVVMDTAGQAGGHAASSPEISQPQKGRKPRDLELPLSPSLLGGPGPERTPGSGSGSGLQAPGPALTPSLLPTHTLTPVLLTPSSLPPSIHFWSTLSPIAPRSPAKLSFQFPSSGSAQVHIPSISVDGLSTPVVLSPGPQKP
The following applies: protein: recombinant; tags: N-terminal GST; dsDNA, one strand shown. In a few lines:
as §1

The next assay has as its target T3, GABPA (Homo sapiens, UniProt Q06546 1-454).
T3 sequence: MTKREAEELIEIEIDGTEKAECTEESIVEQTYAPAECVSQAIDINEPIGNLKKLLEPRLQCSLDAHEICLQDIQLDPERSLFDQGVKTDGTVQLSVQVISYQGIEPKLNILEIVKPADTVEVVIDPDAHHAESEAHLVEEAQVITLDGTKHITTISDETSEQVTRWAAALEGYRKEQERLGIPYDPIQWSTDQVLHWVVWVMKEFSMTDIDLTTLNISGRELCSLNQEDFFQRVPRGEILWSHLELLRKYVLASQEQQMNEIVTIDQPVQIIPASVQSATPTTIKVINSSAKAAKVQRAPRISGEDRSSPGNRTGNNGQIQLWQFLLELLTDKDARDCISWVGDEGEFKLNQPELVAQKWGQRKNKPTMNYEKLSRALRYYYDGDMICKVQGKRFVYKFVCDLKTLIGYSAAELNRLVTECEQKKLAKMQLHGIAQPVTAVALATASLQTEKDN
The conditions noted are these: protein: recombinant; tags: N-terminal GST; dsDNA, one strand shown. In a few lines:
as §1

Another assay concerns the target T4, ERG (Homo sapiens, UniProt P11308 1-479).
T4 sequence: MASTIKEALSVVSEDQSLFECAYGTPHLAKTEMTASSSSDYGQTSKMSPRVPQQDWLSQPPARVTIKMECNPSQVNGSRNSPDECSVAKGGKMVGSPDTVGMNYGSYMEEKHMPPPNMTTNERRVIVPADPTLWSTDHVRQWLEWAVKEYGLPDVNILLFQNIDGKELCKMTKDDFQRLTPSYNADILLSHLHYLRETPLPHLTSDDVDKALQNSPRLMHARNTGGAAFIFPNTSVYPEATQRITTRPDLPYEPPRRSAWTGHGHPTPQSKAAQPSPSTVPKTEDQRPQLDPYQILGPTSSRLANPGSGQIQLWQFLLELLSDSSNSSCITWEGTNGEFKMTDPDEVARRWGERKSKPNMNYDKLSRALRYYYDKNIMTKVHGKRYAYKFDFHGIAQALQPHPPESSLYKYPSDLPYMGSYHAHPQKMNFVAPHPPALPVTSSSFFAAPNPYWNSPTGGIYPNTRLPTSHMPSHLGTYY
The conditions noted are these: protein: recombinant; tags: N-terminal GST; dsDNA, one strand shown. The method in brief:
as §1

A further assay concerns the target ELF1 (Homo sapiens, UniProt P32519 1-619). The conditions noted are these: protein: recombinant; tags: N-terminal GST; dsDNA, one strand shown. The method in brief: as §1
A further assay concerns the target T5, EHF (Homo sapiens, UniProt Q9NZC4 1-300).
T5 sequence: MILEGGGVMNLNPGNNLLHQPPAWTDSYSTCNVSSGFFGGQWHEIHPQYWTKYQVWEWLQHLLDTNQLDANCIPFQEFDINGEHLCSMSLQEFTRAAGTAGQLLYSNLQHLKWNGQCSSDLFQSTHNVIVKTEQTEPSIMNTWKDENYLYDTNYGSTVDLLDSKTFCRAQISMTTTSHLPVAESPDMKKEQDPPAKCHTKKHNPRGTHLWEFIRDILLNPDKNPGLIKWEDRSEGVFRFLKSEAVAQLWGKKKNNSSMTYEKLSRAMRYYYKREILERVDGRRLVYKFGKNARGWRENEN
The conditions noted are these: protein: recombinant; tags: N-terminal GST; dsDNA, one strand shown. The method in brief:
as §1

The target of another assay is SPI1 (Homo sapiens, UniProt P17947 1-270). The conditions noted are these: protein: recombinant; tags: N-terminal GST; dsDNA, one strand shown. The method in brief: as §1
The next assay concerns the target SPIB (Homo sapiens, UniProt Q01892 1-262). The following applies: protein: recombinant; tags: N-terminal GST; dsDNA, one strand shown. The method in brief: as §1
Another assay concerns the target T6, ELK3 (Homo sapiens, UniProt P41970 1-407).
T6 sequence: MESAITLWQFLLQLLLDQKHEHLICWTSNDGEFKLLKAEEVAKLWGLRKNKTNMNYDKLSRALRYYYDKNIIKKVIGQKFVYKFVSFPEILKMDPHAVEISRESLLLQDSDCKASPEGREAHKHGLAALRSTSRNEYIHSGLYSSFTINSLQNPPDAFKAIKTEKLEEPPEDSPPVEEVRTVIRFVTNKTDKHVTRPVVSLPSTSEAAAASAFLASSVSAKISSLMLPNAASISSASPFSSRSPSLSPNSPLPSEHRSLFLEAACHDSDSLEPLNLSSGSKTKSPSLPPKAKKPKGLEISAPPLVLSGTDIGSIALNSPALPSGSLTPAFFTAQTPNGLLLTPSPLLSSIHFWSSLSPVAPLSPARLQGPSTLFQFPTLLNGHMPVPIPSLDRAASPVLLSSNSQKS
The conditions noted are these: protein: recombinant; tags: N-terminal GST; dsDNA, one strand shown. The method in brief: as §1

The target of another assay is T7, FEV (Homo sapiens, UniProt Q99581 1-238).
T7 sequence: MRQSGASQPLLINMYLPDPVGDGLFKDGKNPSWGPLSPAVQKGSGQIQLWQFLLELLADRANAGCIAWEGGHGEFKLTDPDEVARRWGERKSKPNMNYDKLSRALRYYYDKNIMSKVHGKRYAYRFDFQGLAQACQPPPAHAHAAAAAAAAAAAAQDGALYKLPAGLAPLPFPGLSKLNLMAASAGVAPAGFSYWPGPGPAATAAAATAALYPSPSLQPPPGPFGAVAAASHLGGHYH
The conditions noted are these: protein: recombinant; tags: N-terminal GST; dsDNA, one strand shown. In a few lines: as §1

In a further assay the target is ETV5 (Homo sapiens, UniProt P41161 1-510). The conditions noted are these: protein: recombinant; tags: N-terminal GST; dsDNA, one strand shown. The method in brief:
as §1

A further assay addresses HSF1 (Homo sapiens, UniProt Q00613 1-529). The following applies: protein: recombinant; tags: N-terminal GST; chain copies: 3; dsDNA, one strand shown. In a few lines: as §1
The next assay has as its target T8, SPIC (Homo sapiens, UniProt Q8N5J4 1-248).
T8 sequence: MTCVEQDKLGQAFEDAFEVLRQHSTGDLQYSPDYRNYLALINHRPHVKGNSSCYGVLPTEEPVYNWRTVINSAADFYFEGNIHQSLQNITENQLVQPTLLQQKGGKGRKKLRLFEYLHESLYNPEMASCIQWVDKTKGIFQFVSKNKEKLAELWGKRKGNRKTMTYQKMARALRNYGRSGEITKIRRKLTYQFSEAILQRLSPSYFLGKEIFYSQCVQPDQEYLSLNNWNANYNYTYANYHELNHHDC
The following applies: protein: recombinant; tags: N-terminal GST; dsDNA, one strand shown. The method in brief:
as §1

In another assay the target is ELF4 (Homo sapiens, UniProt Q99607 1-663). The conditions noted are these: protein: recombinant; tags: N-terminal GST; dsDNA, one strand shown. In a few lines:
as §1

Another assay addresses T9, ELK4 (Homo sapiens, UniProt P28324-2 1-405).
T9 sequence: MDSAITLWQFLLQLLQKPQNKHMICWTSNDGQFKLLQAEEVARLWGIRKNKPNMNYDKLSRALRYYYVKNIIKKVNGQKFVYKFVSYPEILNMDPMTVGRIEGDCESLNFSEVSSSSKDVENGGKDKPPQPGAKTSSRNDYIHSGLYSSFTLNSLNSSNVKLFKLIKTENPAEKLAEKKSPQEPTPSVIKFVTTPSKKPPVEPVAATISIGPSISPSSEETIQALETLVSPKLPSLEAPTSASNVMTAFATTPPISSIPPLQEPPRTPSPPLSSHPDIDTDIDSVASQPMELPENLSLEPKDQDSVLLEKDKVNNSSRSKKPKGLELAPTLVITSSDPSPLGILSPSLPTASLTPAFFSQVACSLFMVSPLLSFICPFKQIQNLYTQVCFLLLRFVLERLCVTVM
The conditions noted are these: protein: recombinant; tags: N-terminal GST; dsDNA, one strand shown. The method in brief: as §1

Another assay deals with T10, ETV2 (Homo sapiens, UniProt O00321 1-342).
T10 sequence: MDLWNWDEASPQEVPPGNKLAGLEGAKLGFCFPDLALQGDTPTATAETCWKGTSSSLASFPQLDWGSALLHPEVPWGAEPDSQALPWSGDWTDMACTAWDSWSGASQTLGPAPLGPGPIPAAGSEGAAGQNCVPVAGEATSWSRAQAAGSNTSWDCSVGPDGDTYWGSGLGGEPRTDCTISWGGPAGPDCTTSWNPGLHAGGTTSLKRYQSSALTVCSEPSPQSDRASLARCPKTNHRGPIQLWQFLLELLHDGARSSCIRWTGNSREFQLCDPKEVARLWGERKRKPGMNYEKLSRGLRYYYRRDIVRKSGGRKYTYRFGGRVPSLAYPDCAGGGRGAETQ
The conditions noted are these: protein: recombinant; tags: N-terminal GST; dsDNA, one strand shown. The method in brief: as §1

In the next assay the target is T11, ELF3 (Homo sapiens, UniProt P78545 1-371).
T11 sequence: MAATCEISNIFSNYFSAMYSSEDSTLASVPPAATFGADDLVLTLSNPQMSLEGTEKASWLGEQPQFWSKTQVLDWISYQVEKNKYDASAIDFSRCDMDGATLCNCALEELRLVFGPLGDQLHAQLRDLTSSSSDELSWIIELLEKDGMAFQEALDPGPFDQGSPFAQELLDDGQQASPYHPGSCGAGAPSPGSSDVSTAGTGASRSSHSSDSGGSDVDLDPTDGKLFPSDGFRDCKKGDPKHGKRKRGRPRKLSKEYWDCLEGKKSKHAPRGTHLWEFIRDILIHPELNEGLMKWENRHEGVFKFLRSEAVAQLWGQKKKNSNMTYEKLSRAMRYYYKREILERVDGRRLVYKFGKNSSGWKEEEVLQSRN
The following applies: protein: recombinant; tags: N-terminal GST; dsDNA, one strand shown. The method in brief:
as §1

In a further assay the target is CRX (Homo sapiens, UniProt O43186 1-299). The following applies: protein: recombinant; tags: N-terminal GST; dsDNA, one strand shown. In a few lines:
as §1

For a further assay, the target named is ETV1 (Homo sapiens, UniProt P50549 1-477). The conditions noted are these: protein: recombinant; tags: N-terminal GST; dsDNA, one strand shown. In a few lines: as §1
Chain of ETV1 (P50549 whole entry): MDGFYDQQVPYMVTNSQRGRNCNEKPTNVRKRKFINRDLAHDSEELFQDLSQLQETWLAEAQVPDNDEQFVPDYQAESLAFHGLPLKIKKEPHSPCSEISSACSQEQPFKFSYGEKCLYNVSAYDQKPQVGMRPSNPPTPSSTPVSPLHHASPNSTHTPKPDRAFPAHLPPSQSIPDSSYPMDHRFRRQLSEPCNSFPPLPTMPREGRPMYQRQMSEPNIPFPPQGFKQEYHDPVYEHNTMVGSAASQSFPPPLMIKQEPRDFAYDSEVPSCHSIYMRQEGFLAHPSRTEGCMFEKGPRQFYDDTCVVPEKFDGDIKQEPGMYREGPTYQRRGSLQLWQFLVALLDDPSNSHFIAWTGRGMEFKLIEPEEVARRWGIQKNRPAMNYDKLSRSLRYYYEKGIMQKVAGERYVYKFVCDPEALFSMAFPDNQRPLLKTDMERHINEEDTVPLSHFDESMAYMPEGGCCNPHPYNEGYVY

Chain of ELF4 (Q99607 whole entry): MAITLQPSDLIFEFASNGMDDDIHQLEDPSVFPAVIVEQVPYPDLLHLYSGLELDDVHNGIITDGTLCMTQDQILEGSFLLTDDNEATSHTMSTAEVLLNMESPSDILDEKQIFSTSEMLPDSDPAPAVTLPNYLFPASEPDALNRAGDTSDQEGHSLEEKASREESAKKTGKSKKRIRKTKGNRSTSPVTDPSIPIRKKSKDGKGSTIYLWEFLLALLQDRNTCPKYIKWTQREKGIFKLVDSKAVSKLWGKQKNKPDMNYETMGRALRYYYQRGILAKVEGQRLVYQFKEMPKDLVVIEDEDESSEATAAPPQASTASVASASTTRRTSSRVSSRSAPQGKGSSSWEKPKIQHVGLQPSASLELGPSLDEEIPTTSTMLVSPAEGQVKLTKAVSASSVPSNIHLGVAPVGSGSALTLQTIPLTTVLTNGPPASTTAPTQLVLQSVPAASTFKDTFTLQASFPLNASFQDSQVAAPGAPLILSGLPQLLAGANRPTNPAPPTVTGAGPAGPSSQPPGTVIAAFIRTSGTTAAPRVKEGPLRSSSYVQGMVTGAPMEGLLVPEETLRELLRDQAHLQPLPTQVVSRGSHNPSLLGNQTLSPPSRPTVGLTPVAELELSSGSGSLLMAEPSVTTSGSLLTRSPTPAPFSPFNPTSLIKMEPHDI
Chain of ELF1 (P32519 whole entry): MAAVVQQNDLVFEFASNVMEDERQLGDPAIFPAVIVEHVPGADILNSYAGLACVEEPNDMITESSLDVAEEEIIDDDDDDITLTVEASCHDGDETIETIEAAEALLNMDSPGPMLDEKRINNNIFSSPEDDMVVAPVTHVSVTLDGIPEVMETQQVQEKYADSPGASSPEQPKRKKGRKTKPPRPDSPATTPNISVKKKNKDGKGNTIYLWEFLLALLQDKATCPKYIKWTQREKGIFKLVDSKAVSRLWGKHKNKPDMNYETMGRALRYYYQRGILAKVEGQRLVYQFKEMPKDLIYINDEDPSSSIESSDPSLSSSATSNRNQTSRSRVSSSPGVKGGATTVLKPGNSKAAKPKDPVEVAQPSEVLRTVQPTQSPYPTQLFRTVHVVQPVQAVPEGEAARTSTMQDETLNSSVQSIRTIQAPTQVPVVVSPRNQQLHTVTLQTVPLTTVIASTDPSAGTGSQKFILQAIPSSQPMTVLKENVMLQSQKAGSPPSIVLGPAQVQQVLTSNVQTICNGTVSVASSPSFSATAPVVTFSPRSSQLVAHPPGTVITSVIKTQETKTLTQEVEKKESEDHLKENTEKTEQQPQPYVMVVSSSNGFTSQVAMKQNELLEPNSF
Chain of HSF1 (Q00613 whole entry): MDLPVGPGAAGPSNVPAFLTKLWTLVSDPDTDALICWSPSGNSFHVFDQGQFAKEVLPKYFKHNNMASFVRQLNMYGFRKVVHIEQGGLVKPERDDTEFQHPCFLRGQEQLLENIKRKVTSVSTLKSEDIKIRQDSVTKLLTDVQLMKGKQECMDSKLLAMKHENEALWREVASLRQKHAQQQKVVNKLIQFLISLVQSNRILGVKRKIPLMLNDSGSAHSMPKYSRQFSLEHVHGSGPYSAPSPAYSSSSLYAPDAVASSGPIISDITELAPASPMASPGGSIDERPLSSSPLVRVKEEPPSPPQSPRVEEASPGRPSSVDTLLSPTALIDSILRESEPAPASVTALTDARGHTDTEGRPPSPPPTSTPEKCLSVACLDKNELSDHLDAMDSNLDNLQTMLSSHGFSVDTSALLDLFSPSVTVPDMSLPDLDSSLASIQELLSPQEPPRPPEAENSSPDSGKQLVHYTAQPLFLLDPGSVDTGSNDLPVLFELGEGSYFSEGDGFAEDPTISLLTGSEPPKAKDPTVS
Chain of CRX (O43186 whole entry): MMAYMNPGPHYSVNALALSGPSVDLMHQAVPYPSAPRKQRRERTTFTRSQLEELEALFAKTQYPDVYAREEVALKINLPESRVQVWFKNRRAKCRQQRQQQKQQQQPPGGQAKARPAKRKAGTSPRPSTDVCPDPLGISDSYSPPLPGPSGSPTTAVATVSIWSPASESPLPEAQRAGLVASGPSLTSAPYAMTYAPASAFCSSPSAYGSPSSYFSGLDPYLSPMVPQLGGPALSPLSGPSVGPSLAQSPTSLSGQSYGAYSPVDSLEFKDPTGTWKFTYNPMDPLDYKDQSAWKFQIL
Chain of ETV5 (P41161 whole entry): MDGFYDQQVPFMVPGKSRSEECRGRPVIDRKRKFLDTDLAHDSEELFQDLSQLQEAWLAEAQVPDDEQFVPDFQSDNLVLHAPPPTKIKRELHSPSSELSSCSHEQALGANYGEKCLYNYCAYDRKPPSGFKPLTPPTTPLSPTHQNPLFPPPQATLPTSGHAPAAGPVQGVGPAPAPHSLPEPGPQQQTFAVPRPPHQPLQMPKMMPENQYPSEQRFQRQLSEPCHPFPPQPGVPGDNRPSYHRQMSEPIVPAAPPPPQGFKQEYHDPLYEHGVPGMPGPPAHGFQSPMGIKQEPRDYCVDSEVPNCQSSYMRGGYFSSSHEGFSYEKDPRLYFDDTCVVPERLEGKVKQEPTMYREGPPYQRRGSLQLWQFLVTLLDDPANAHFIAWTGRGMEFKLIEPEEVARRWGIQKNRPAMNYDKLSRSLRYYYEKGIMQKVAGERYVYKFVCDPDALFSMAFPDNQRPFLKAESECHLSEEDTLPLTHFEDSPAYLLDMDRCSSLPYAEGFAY
Chain of SPIB (Q01892 whole entry): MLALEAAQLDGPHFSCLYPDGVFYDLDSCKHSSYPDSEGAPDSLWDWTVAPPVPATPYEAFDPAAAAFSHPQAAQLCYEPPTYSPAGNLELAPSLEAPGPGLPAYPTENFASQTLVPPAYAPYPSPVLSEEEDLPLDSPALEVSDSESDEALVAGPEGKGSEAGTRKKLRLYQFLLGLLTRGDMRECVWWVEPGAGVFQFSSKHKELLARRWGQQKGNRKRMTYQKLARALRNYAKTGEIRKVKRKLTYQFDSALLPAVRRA

For the sequence ATCATG, the binding signal in the assay with FLI1 was 1.21 fold enrichment (6-mer frequency, TF over GST control); with ELK1, 1.15 fold enrichment (6-mer frequency, TF over GST control); with GABPA it was 1.22 fold enrichment (6-mer frequency, TF over GST control); in the assay with ERG, 1.1 fold enrichment (6-mer frequency, TF over GST control); with ELF1 it was 1.17 fold enrichment (6-mer frequency, TF over GST control); with EHF, 1.19 fold enrichment (6-mer frequency, TF over GST control). Further, the binding signal is 1.06 fold enrichment (6-mer frequency, TF over GST control) with SPI1; 1.14 fold enrichment (6-mer frequency, TF over GST control) with SPIB; 1.15 fold enrichment (6-mer frequency, TF over GST control) with ELK3; 1.13 fold enrichment (6-mer frequency, TF over GST control) in the assay with FEV; 1.09 fold enrichment (6-mer frequency, TF over GST control) with ETV5; 1.09 fold enrichment (6-mer frequency, TF over GST control) in the assay with HSF1. The binding signal is 1.09 fold enrichment (6-mer frequency, TF over GST control) in the assay with SPIC; 1.09 fold enrichment (6-mer frequency, TF over GST control) in the assay with ELF4; 1.14 fold enrichment (6-mer frequency, TF over GST control) in the assay with ELK4; 1.18 fold enrichment (6-mer frequency, TF over GST control) in the assay with ETV2; 1.25 fold enrichment (6-mer frequency, TF over GST control) in the assay with ELF3; 1.21 fold enrichment (6-mer frequency, TF over GST control) with CRX. Further, the binding signal in the assay with ETV1 is 1.19 fold enrichment (6-mer frequency, TF over GST control).
